Laboratory results: PubChem BioAssay AID588664 (The Scripps Research Institute Molecular Screening Center, 2011)
In all, about 360,000 compounds went through this assay and about 1,400 (0.39%) were called active. The list comes from a sample in which actives are over-represented; it also holds similar structures and randomly drawn compounds. A number with no mark means an inactive call. No stated cut-off is given here; in the data, active means inhibition above about 5% (passing the limit was not always enough); inactive means the rest.

The molecules below were run against Tyrosine-protein kinase ABL1 (Homo sapiens) + Ras and Rab interactor 1 (Homo sapiens) (UniProt P00519+Q13671) (assay: inhibitors of Rin1-Abl protein binding, primary screen, biochemical, TR-FRET (AID 588664)). Conditions: at 7.35 µM, hits give high values.
Sequence of Tyrosine-protein kinase ABL1 (Homo sapiens) + Ras and Rab interactor 1 (Homo sapiens) (P00519 whole entry, looked up): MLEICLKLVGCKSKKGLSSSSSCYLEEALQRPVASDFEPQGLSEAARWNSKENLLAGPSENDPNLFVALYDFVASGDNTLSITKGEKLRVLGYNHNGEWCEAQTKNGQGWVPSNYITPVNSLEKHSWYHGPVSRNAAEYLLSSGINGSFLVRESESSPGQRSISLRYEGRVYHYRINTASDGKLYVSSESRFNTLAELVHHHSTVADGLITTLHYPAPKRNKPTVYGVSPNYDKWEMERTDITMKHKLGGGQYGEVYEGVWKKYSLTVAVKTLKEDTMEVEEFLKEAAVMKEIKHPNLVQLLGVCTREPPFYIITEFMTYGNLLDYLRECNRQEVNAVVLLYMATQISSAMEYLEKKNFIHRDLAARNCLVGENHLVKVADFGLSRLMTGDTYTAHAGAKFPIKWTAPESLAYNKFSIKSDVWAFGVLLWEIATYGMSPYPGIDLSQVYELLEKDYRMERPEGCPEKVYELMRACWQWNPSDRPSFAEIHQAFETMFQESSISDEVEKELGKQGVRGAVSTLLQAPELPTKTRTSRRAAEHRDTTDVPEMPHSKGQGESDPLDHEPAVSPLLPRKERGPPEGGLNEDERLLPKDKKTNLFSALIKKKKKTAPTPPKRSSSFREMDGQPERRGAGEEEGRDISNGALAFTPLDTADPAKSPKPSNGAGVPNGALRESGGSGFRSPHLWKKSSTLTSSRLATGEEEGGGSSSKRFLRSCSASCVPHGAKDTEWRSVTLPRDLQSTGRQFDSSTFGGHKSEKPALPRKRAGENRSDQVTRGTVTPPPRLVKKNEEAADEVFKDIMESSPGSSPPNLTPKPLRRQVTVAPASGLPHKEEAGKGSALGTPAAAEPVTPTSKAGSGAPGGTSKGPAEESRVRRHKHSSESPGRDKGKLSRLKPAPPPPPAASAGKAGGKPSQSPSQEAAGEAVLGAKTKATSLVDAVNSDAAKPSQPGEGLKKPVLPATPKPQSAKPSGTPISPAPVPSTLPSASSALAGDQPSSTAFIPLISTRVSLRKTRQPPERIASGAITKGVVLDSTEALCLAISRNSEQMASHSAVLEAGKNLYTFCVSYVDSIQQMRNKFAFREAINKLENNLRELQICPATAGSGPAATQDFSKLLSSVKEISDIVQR
Sequence of Tyrosine-protein kinase ABL1 (Homo sapiens) + Ras and Rab interactor 1 (Homo sapiens) (Q13671 whole entry, looked up): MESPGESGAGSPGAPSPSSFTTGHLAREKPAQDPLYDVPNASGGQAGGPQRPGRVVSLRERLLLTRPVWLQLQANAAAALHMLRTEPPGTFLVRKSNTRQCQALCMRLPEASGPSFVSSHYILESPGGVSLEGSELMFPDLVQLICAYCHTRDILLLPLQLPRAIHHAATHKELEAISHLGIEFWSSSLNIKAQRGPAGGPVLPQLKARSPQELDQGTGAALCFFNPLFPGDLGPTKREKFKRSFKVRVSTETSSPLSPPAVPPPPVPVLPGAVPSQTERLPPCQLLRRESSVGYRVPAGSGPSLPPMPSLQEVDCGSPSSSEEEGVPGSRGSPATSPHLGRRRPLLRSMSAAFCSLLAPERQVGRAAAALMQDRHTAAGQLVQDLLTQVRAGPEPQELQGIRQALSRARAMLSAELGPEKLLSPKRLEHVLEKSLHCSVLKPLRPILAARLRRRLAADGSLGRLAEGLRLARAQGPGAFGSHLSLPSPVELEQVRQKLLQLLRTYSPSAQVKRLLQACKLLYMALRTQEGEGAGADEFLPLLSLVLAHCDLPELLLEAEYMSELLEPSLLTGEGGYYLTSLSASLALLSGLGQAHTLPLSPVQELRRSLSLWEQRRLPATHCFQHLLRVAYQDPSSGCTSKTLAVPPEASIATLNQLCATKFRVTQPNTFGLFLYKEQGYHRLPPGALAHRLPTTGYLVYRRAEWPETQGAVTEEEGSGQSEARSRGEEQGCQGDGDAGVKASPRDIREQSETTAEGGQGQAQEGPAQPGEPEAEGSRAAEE

Row | SMILES | inhibition
1 | Cc1ccccc1CN1C[C@@H]2C[C@@H](c3cn(C)nc3-c3ccccc3)N3CCC[C@@]23C1=O | -1.71%
2 | CN(CC(=O)Nc1ccc(F)cc1)CC(=O)Nc1ccc(Cl)c(S(=O)(=O)N2CCOCC2)c1 | 5.07% (active)
3 | O=C(CN1CCN(c2ccc(Cl)cc2)CC1)NCc1cccs1 | -1.08%
4 | CCCCC(=O)NC(c1ccc(OC)c(OC)c1)c1ccc2cccnc2c1O (stereo not drawn) | -0.15%
5 | CSc1ncnc2c1ncn2CCCNCc1ccco1 | -1.36%
6 | CN(C1CCS(=O)(=O)C1)S(=O)(=O)c1ccc2ccccc2c1 (stereo not drawn) | 0.18%
7 | CN(Cc1c(F)cccc1Cl)C(=O)CNC(=O)c1ccc2c(c1)OCO2 | 34.7% (active)
8 | CCOC(=O)N1CCN(C(=O)c2cn(C)c3ccc(S(=O)(=O)N(CC)CC)cc3c2=O)CC1 | -0.08%
9 | O=C(NNc1c2ccccc2nc2ccccc12)c1cc2ccccc2cc1O | 5.94% (active)
10 | CC1(C)C=Cc2c(ccc3c2OC[C@@H](c2ccc(O)cc2O)C3)O1 | -2.38%
11 | CC(C)(C)NC(=O)NC(=O)COC(=O)Cn1c(C(F)(F)F)nc2ccccc21 | 2.76%
12 | Cc1nc(CN2CCN(C(=O)CCc3nnc(Cc4c[nH]c5ccccc45)o3)CC2)cs1 | -2.84%
13 | CC(C)(C)c1ccc(Cn2nnc3c(=O)[nH]c(C4CCCN(C(=O)c5ccco5)C4)nc32)cc1 (stereo not drawn) | 0.48%
14 | Cc1cc(C)c(C=NNc2nc3c([nH]2)c(=O)n(C)c(=O)n3C)c(C)c1 | 4.38%
15 | Cc1cc2ccccc2n1CCNC(=O)COc1ccc2ccccc2c1 | 7.69% (active)
16 | COc1ccc(CNC(=O)c2c[nH]c3c(OC)cc(OC)cc3c2=O)cc1 | -2.41%
17 | CC(C)Cn1c(N2CCN(C(=O)/C=C/c3ccccc3)CC2)nc2ccccc21 | 0.97%
18 | COCCNC(=O)CSc1nc(N)c(NC(=O)c2ccco2)c(=O)[nH]1 | -1.82%
19 | O=C1CC2(CCCCC2)Oc2ccc(OCC(=O)N3CCOCC3)cc21 | -3.03%
20 | O=c1c2c(nc3n1CCCCC3)sc1c(O)cccc12 | 12.3% (active)
21 | O=c1[nH]nc(Cc2ccccn2)c2ccccc12 | 1.04%
22 | Cc1cc(C(F)(F)F)nn1CC(=O)N1CCCC1 | -1.33%

Row | SMILES | inhibition
23 | COc1ccc(CNC(=O)c2cc(C(=O)C3CC3)c[nH]2)cc1 | 11.6% (active)
24 | NC1=CC(=O)C(=O)c2cccnc21 | 17.2% (active)
25 | O=c1oc2ccccc2cc1-c1cn(-c2ccccc2)c(=S)[nH]1 | -2.16%
26 | O=C(COC(=O)c1ccccc1F)Nc1cc(S(=O)(=O)N2CCOCC2)ccc1N1CCCC1 | 0.95%
27 | Oc1ccc2ccc3cccc[n+]3c2c1 | -21.5%
28 | COc1ccc(N2C(=O)C3CCCN3C2c2cc(OC)c(OC)cc2OC)cc1 (stereo not drawn) | -1.54%
29 | O=C1CC(Cc2ccccc2)C(=O)N1c1ccc(Cl)cn1 (stereo not drawn) | -3.26%
30 | CC(C(=O)Nc1ccc(S(=O)(=O)N2CCCC2)cc1)N(C)Cc1ccc(F)cc1 (stereo not drawn) | 2.65%
31 | O=[N+]([O-])c1cc(C(F)(F)F)ccc1NCCc1ccncc1 | -3.62%
32 | CCOC(=O)C1=C(COC(=O)[C@H](C)NS(=O)(=O)c2ccccc2F)NC(=O)NC1C (stereo partly drawn) | 2.47%
33 | O=C(Nc1nn(Cc2ccccc2F)cc1Br)c1cccs1 | -1.24%
34 | C#CCOCCOCCOCCNc1nc(N2CCN(C(=O)[C@H](Cc3ccc(O)cc3)n3cc(C(N)CC(C)C)nn3)CC2)nc(N2CCN(C(=O)[C@H](CCC(=O)O)n3cc(C(N)[C@H](C)CC)nn3)CC2)n1 (stereo partly drawn) | 2.63%
35 | CCOC(=O)N1CCC(NC(=O)CCc2ccccc2)CC1 | -0.75%
36 | CCOC(=O)CN1CCC(c2ccccc2)CC1 | 1.17%
37 | CCc1ccc(C(=O)NNC(=O)C2CCN(c3ncnc4sc(C)c(C)c34)CC2)cc1 | -0.76%
38 | COc1cccc(-n2c(SCC(=O)NC3CCS(=O)(=O)C3)nc3ccccc3c2=O)c1 (stereo not drawn) | -0.16%
39 | COC(=O)CN1C(C)=Nc2ccc(Br)cc2C1c1ccccc1 (stereo not drawn) | 0.76%
40 | CCOC(=O)CN(C(=O)COc1nc(C)cc(C)c1C#N)c1ccc(Cl)cc1 | 6.34% (active)
41 | O=C(CSc1nc(C2CC2)nc2ccccc12)Nc1cccc(O)c1 | -0.76%
42 | Cc1ccc(C(NC(=O)C2CCN(CCOc3ccc(Cl)cc3Cl)CC2)c2ccccn2)cc1 (stereo not drawn) | 9.27% (active)
43 | Cc1ccccc1N1CCN(C(=O)c2cccnc2)CC1 | 1.88%
